# Assay outcomes as filed in PubChem BioAssay.
# SARS PLpro yeast: blocks SARS-CoV papain-like protease in a yeast assay; S. cerevisiae expressing SARS-CoV PLpro, growth rescue; Potency, µM (highest dose often 32.9 µM), for the others: at the top dose activity, positive = growth rescue, hits mostly activators; hit rate 0.19% among 330,000; AID 485353; calls by dose curve; note: potency is the fitted concentration of half-maximal effect; 0% is about no effect; nearly all actives have a fitted effect of over 55% in size
# FMDV inh: antivirals against foot and mouth disease virus | FMDV antiviral cell-based qHTS | Potency, µM (doses to about 57.9 µM), for the others: at the top dose activity change, negative = inhibition, usual class: inhibitors | hit rate 1.2% among 410,000 | AID 1159524; calls by dose curve; tested in HEK293T cells; note: read-out not given here; potency is the fitted concentration of half-maximal effect; % is set by controls: 0 for no effect and ±100 for the full control effect; nearly all actives have a fitted effect of over 45% in size
# HCV inhibitor: inhibitors of hepatitis C virus infection; Huh7.5.1 HCVcc-Cre infection, luciferase reporter, 44 h; Potency, µM (doses to about 41.8 µM), for inactives: at the top dose activity change, negative = inhibition, usual class: inhibitors; hit rate 3.4% among 340,000; active = well fitted inhibition curve with a large enough effect; inconclusive = small, poorly fitted or top-dose-only effect, or another doubt; inactive = no such curve, though single readings can be large or run the other way; note: potency is the fitted concentration of half-maximal effect; % is set by controls: 0 for no effect and ±100 for the full control effect
#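 Infectious HCV cell culture screen: compound-treated cells (1,000/well, pre-plated 4 h) are infected with HCVcc-Cre at roughly 0.5 moi and grown 44 h. Infection is quantified by luciferase signal after 15 min substrate incubation at room temperature.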
# HCMV antiviral: inhibitors of human cytomegalovirus | hit rate 4.5% among 410,000 | activity change, negative = inhibition, % at 57.5 µM | HFF cells, HCMV-luciferase reporter, 72 h; hits give low values | AID 1259415; in the data active = activity change below about -60%; inconclusive = no clear call, values can overlap the other calls; inactive = above about -39%; note: % is set by controls: 0 for no effect and ±100 for the full control effect
#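 Human foreskin fibroblasts infected with luciferase-reporter HCMV at MOI 1 PFU/cell, compounds at two doses. Luciferase measured 72 h post infection; normalized to buffer-only basal and Salinomycin (10uM) controls.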
# Marburg entry inh: Marburg virus entry inhibition | Marburg virus pseudotyped entry inhibition, cell reporter | Potency, µM (top dose mostly 37.8 µM), for the others: top-dose activity change, negative = inhibition, hits mostly inhibitors | hit rate 1.8% among 300,000 | AID 540276; calls by dose curve; tested in HEK293 cells; note: potency is the fitted concentration of half-maximal effect; % is set by controls: 0 for no effect and ±100 for the full control effect
# Lassa entry inh: inhibitors of Lassa virus binding or cell entry; Lassa virus pseudotype entry inhibition, cell reporter; Potency, µM (top dose mostly 37.9 µM), for inactives: at the highest dose activity change, negative = inhibition, actives largely listed as inhibitors; hit rate 1.2% among 300,000; AID 540256; calls by dose curve; tested in HEK293 cells; note: potency is the fitted concentration of half-maximal effect; % is set by controls: 0 for no effect and ±100 for the full control effect; nearly all actives have a fitted effect of over 50% in size
# * marks the source's active call; other numbers are inactive results; ? = inconclusive; . = no result shown; + = active, no number; ! = a repeat was not active; [ ] = another dose, or the depositor's remark. Compounds with a hit are over-represented: about 8% of the library has one in this group of screens.
SMILES,SARS PLpro yeast,FMDV inh,HCV inhibitor,HCMV antiviral,Marburg entry inh,Lassa entry inh
FC(F)(F)c1ccc2c(c1)n(Cc1ccccc1)c1[n+]2CCCCC1,-0.3%,-20.5%,9.4%,-65.8*,-3.4%,-13.0%
O=C(CCN1CCN(C(c2ccccc2)c2ccccc2)CC1)N/N=C/c1ccc(O)cc1,2.4%,-22.3%,?,-32.5,?,?
O=C(c1ccncc1)c1ccc(N2CCN(C3CC(=O)N(Cc4cccs4)C3=O)CC2)cc1 (stereo not drawn),-5.4%,25.1µM*,?,0.0,.,.
CCc1ccccc1NC(=O)c1ccc(Cn2cc([N+](=O)[O-])cn2)cc1,-0.5%,-11.2%,13.2%,-25.0,19.2%,18.5%
CC(=O)c1cccc(NC(=O)c2ccc3c(c2)c(C)c(C)n3Cc2ccc(Cl)cc2)c1,.,-11.9%,.,?,.,-0.8%[46.1 µM]
CCOC(=O)c1c(C)c(-c2ccccc2)n(CC(=O)Nc2cc(OC)cc(OC)c2)c1C,.,?,.,-30.2,-12.5%[46.1 µM],.
Cc1cccc(-c2cccc(C(=O)N3CCc4c(cnc(C)c4CNC(=O)c4cncs4)C3)c2)c1,.,-19.4%,.,.,.,.
Cn1c(=O)[nH]c(=O)c2c1nc(N1CCOCC1)n2Cc1ccccc1,.,-11.2%,.,2.6,.,4.6%[46.1 µM]
CCOC(=O)c1cccc(Nc2c3c(nc4ccccc24)CCC3)c1,.,?,.,-27.1,?,?
O=C(CN1CCN(c2ccccc2O)CC1)Nc1ccc(S(=O)(=O)N2CCCCCC2)cc1,0.9%,?,?,-24.7,-14.2%,-11.9%
Cc1ccc(N2CCN(C(=O)C3CCC(=O)N(Cc4ccc(Cl)cc4)C3)CC2)c(C)c1 (stereo not drawn),-2.0%,?,11.2µM*,?,-16.2%,?
COc1cc2c(cc1OC)CN(C(=O)c1cc(C3CC3)nn1-c1ccccc1)CC2,6.5%,?,?,-37.0,.,.
Cc1cccc(NC(=O)c2onc3c2CCCC3)n1,-32.6%,?,-5.7%,-23.4,1.26µM*,?
COC(=O)c1cccc(Nc2c3c(nc4ccccc24)CCC3)c1,-2.7%,?,3.16µM*,-20.2,?,?
COc1ccc(NC(=O)c2c(-c3ccc(C)cc3)nnc3ccccc23)cc1OC,.,32.9%,.,0.0,.,-8.8%[46.1 µM]
COc1cccc(OC)c1OCCCCCCN1CCN(C)CC1,2.2%,-13.4%,-17.7%,43.8,.,.
COc1ccccc1NC(=O)CCNS(=O)(=O)c1ccc2c(c1)CCN2C(=O)C1CC1,.,-2.5%,.,-7.8,.,?
CC(C)CCNC(=O)CCn1c(=O)c2cccn2c2cccnc21,.,-0.5%,.,-60.2*,.,17.5%[46.1 µM]
CC1CCN(C2=NC(=O)/C(=C/c3cn(-c4ccccc4)nc3-c3cccc(S(=O)(=O)N(C)C)c3)S2)CC1,8.2%,-3.3%,?,-61.5*,?,-24.4%
COc1cc(/C=C/C(=O)/C=C(O)/C=C/c2ccc(O)c(OC)c2)ccc1O,4.1%,?,?,-67.4*,.,.
O=C(COC(=O)CNC(=O)c1ccc(Cl)cc1Cl)NCc1ccco1,-0.8%,7.4%,14.6%,-4.4,2.82µM*,?
COc1ccc(N2CCN(C(=O)CS(=O)(=O)c3cccc4nsnc34)CC2)cc1,.,-26.6%,.,0.4,.,25.4%[46.1 µM]
CC1CCN(CCCCOc2ccc(C(=O)c3ccccc3)cc2)CC1,-8.2%,-16.0%,?,7.7,?,15.8µM*
Cc1ccc(CNC(=O)c2cnc(N3CCCCC3)c3ccccc23)cc1,.,-24.2%,.,9.5,.,-4.7%[46.1 µM]
CCN(CC)S(=O)(=O)c1cccc(C(=O)Nc2nc3cc4c(cc3s2)OCCO4)c1,-2.4%,12.6µM*,2.24µM*,-98.3*,18.3µM*,?
SMILES,SARS PLpro yeast,FMDV inh,HCV inhibitor,HCMV antiviral,Marburg entry inh,Lassa entry inh
CCN1CCN(Cc2ccc(NC(=O)c3cc(NC(=O)c4nccnc4N)cc(OC)c3)cc2C(F)(F)F)CC1,-3.9%,-9.8%,-19.8%[8.37 µM],-1.3,.,.
O=S(=O)(c1ccc2ccccc2c1)N1CCN(c2ccc(O)cc2)CC1,-11.8%,28.6%,?,-65.9*,.,.
CC(C)Cn1c(=O)c2sccc2n2c(CCCC(=O)NCC(C)c3ccccc3)nnc12 (stereo not drawn),.,-17.3%,.,?,.,?
CCC(=NCCCn1ccnc1)c1c(O)n(-c2ccccc2)c(=O)[nH]c1=O,0.7%,-5.0%,25.0%,4.3,14.4%[46.1 µM],21.9%[46.1 µM]
Cc1cccc(NC(=O)CSc2nc(-c3cccs3)cc(C(F)(F)F)c2C#N)c1C,.,2.9%,.,6.3,.,4.8%[46.1 µM]
O=C1CSc2ccc(S(=O)(=O)NCc3ccccc3Cl)cc2N1,28.7%,76.7%,-15.0%,-60.0*,.,.
CSc1nc(N)c2ncn([C@@H]3O[C@H](COP(=O)(O)OP(=O)(O)O)C(O)[C@H]3O)c2n1 (stereo partly drawn),.,.,.,.,8.3%,23.6%
N#Cc1ccc(C(=O)Nc2ccc(N3CCN(C(=O)c4ccco4)CC3)cc2)c(F)c1,-3.8%,-15.7%,-0.6%,1.3,-10.1%,-2.2%
COc1ccc(COC(=O)N/N=C(\C)CC(=O)NCc2ccc(Cl)cc2)cc1,-0.4%,3.4%,1.7%,-17.8,10.8%[46.1 µM],?
Cc1cccc(C(=O)NC2CC3CCCC(C2)N3Cc2ccccc2)c1 (stereo not drawn),0.0%,-4.7%,-1.0%,-14.9,3.16µM*,-11.2%[46.1 µM]
CC[n+]1c(C)sc2c(C)cc(C)cc21,-9.5%,-4.5%,6.1%,7.1,-6.6%[46.1 µM],-11.6%
COc1ccc(OC)c(-c2csc(NC(=O)Cc3ccc(F)cc3)n2)c1,-7.9%,15.5%,?,9.9,?,?
CC(C)(C)c1cc(Cl)c(O)c(NC(=S)NC(=O)c2cccnc2)c1,1.8%,-9.4%,?,-95.3*,?,-19.8%
COc1ccc(C)cc1NC(=O)c1cc(S(=O)(=O)NC2CCCCCC2)ccc1F,.,45.8%,.,-34.0,.,-3.2%[46.1 µM]
CN(C)Cc1ccccc1Sc1cccc2ccccc12,-33.3%,?,?,-22.4,20.6µM*,14.6µM*
COC(=O)c1cccc2c([N+](=O)[O-])c(NC(C)=O)cc(C(=O)OC)c12,.,.,.,71.4,.,.
Cc1ccc2c(c1C)-c1c(ccc(C)c1C)C(=O)C2=O,.,28.2µM*,11.2µM*,-96.3*,?,?
Nc1c(Br)cc2c3c(cccc13)-c1ccccc1-2,.,17.8%,2.82µM*,-33.1,-13.4%,25.0%
COc1cc(OC)cc(C(=O)NC(=S)NNC(=O)[C@H]2C[C@@H]2c2ccccc2)c1,-1.7%,-14.5%,-15.6%,21.6,-16.3%[46.1 µM],3.16µM*
COc1ccc2c(=O)c3c(=O)n(Cc4ccco4)c(-c4ccc(C)cc4)nc3oc2c1,-7.0%,?,-28.6%,10.5,10.7%,-5.7%
NCCCCNS(=O)(=O)c1ccc2c(Cl)cccc2c1,.,-29.9%,.,.,.,.
CCn1c(C)c(C)c2cc(C(=O)NCCCN3CCCCC3C)ccc21 (stereo not drawn),?,-5.6%,-24.8%,+!,.,-18.4%[46.1 µM]
